The campaign covered roughly 5,500 compounds. About 2,000 (36%) were called active. About 18% were inconclusive and are not listed. Cut-off read from the data, not from the text of the source: active = normalized growth mostly below about 0.91 (no sharp cut-off); inconclusive = no clear call, values can overlap the other calls; inactive = mostly above about 0.92. The list shows a part of the results.
Assay: chemical genetic growth profiling, strain panel (AID 1159580);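 note: tested at 20 µM; growth read once vehicle control cultures reached saturation at 30 °C; 1 = growth at the plate median or of vehicle wells; lower values mean less growth of the strain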
Details: growth OD

Measured: normalized growth

Fc1ccc([C@@H]2CCNC[C@H]2COc2ccc3c(c2)OCO3)cc1
inactive: S. cerevisiae deletion strains, locus YJR075W, strain HOC1, stronger effect = lower value 1.03 | S. cerevisiae deletion strains, locus YKL009W, strain mrt4, stronger effect = lower value 1.03 | S. cerevisiae deletion strains, locus YKL068W, stronger effect = lower value 1 | S. cerevisiae deletion strains, locus YKL085W, strain MDH1 (second series), stronger effect = lower value 0.991 | S. cerevisiae deletion strains, locus YKL085W, strain MDH1, stronger effect = lower value 0.991 | S. cerevisiae deletion strains, locus YKL160W, strain elf1, stronger effect = lower value 0.99 | S. cerevisiae deletion strains, locus YKL190W, strain CNB1, stronger effect = lower value 1.01 | S. cerevisiae deletion strains, locus YKR001C, strain vps1, stronger effect = lower value 1.02 | S. cerevisiae deletion strains, locus YKR026C, strain gcn3, stronger effect = lower value 1.01 | S. cerevisiae deletion strains, locus YKR091W, strain srl3, stronger effect = lower value 0.999 | S. cerevisiae deletion strains, locus YLL001W, strain dnm1, stronger effect = lower value 1 | S. cerevisiae deletion strains, locus YLL026W, stronger effect = lower value 0.998 | S. cerevisiae deletion strains, locus YLL041C, strain sdh2, stronger effect = lower value 1 | S. cerevisiae deletion strains, locus YLR027C, strain aat2, stronger effect = lower value 1 | S. cerevisiae deletion strains, locus YLR039C, strain RIC1, stronger effect = lower value 1.09 | S. cerevisiae deletion strains, locus YLR058C, strain SHM2, stronger effect = lower value 1.01 | S. cerevisiae deletion strains, locus YLR102C, strain apc9, stronger effect = lower value 1.02 | S. cerevisiae deletion strains, locus YLR113W, strain HOG1, stronger effect = lower value 0.995 | S. cerevisiae deletion strains, locus YLR221C, strain rsa3, stronger effect = lower value 1.01 | S. cerevisiae deletion strains, locus YLR258W, strain gsy2, stronger effect = lower value 1.01 | S. cerevisiae deletion strains, locus YLR262C, strain YPT6 (second series), stronger effect = lower value 1.08 | S. cerevisiae deletion strains, locus YLR262C, strain YPT6, stronger effect = lower value 1.09 | S. cerevisiae deletion strains, locus YLR268W, strain sec22, stronger effect = lower value 0.989 | S. cerevisiae deletion strains, locus YLR320W, strain mms22, stronger effect = lower value 0.984 | S. cerevisiae deletion strains, locus YLR330W, strain CHS5, stronger effect = lower value 1.01 | S. cerevisiae deletion strains, locus YLR342W, strain FKS1 (second series), stronger effect = lower value 1.06 | S. cerevisiae deletion strains, locus YLR342W, strain FKS1, stronger effect = lower value 0.996 | S. cerevisiae deletion strains, locus YLR357W, strain rsc2, stronger effect = lower value 0.998 | S. cerevisiae deletion strains, locus YLR370C, strain arc18, stronger effect = lower value 0.994 | S. cerevisiae deletion strains, locus YLR371W, strain rom2, stronger effect = lower value 1.01 | S. cerevisiae deletion strains, locus YLR384C, strain iki3, stronger effect = lower value 0.995 | S. cerevisiae deletion strains, locus YLR418C, strain cdc73, stronger effect = lower value 1.01 | S. cerevisiae deletion strains, locus YML016C, strain PPZ1, stronger effect = lower value 1.01 | S. cerevisiae deletion strains, locus YML032C, strain rad52, stronger effect = lower value 1.02 | S. cerevisiae deletion strains, locus YML120C, strain ndi1, stronger effect = lower value 0.991 | S. cerevisiae deletion strains, locus YML124C, strain tub3, stronger effect = lower value 1 | S. cerevisiae deletion strains, locus YMR058W, strain fet3, stronger effect = lower value 1 | S. cerevisiae deletion strains, locus YMR078C, strain ctf18, stronger effect = lower value 1.01 | S. cerevisiae deletion strains, locus YMR125W, strain sto1, stronger effect = lower value 0.999 | S. cerevisiae deletion strains, locus YMR129W, stronger effect = lower value 0.995 | S. cerevisiae deletion strains, locus YMR205C, strain PFK2, stronger effect = lower value 0.98 | S. cerevisiae deletion strains, locus YMR223W, strain ubp8, stronger effect = lower value 1.03 | S. cerevisiae deletion strains, locus YMR231W, strain pep5, stronger effect = lower value 1.01 | S. cerevisiae deletion strains, locus YMR263W, strain SAP30, stronger effect = lower value 1 | S. cerevisiae deletion strains, locus YMR307W, strain GAS1, stronger effect = lower value 1.13 | S. cerevisiae deletion strains, locus YNL067W, strain RPL9B, stronger effect = lower value 0.994 | S. cerevisiae deletion strains, locus YNL071W, strain lat1, stronger effect = lower value 1 | S. cerevisiae deletion strains, locus YNL128W, strain TEP1, stronger effect = lower value 1.02 | S. cerevisiae deletion strains, locus YNL153C, strain GIM3, stronger effect = lower value 0.979 | S. cerevisiae deletion strains, locus YNL183C, strain NPR1, stronger effect = lower value 1.01 | S. cerevisiae deletion strains, locus YNL209W, strain ssb2, stronger effect = lower value 1 | S. cerevisiae deletion strains, locus YNL233W, strain BNI4, stronger effect = lower value 1 | S. cerevisiae deletion strains, locus YNL248C, strain rpa49, stronger effect = lower value 1.02 | S. cerevisiae deletion strains, locus YNL250W, strain rad50, stronger effect = lower value 1 | S. cerevisiae deletion strains, locus YNL271C, strain bni1, stronger effect = lower value 1.02 | S. cerevisiae deletion strains, locus YNL298W, strain CLA4, stronger effect = lower value 1.01 | S. cerevisiae deletion strains, locus YNL307C, strain MCK1, stronger effect = lower value 1.03 | S. cerevisiae deletion strains, locus YNL322C, strain KRE1 (second series), stronger effect = lower value 1.01 | S. cerevisiae deletion strains, locus YNL322C, strain KRE1, stronger effect = lower value 1.01 | S. cerevisiae deletion strains, locus YNR049C, strain mso1, stronger effect = lower value 1 | S. cerevisiae deletion strains, locus YNR052C, strain pop2, stronger effect = lower value 1.02 | S. cerevisiae deletion strains, locus YOL006C, strain TOP1, stronger effect = lower value 1.06 | S. cerevisiae deletion strains, locus YOL012C, strain htz1 1.14 | S. cerevisiae deletion strains, locus YOL147C, strain pex11, stronger effect = lower value 1 | S. cerevisiae deletion strains, locus YOR001W, strain rrp6, stronger effect = lower value 0.983 | S. cerevisiae deletion strains, locus YOR061W, strain CKA2, stronger effect = lower value 1.01 | S. cerevisiae deletion strains, locus YOR069W, strain VPS5, stronger effect = lower value 1.01 | S. cerevisiae deletion strains, locus YOR070C, strain gyp1, stronger effect = lower value 1 | S. cerevisiae deletion strains, locus YOR080W, strain dia2, stronger effect = lower value 1 | S. cerevisiae deletion strains, locus YOR083W, strain WHI5, stronger effect = lower value 1.01 | S. cerevisiae deletion strains, locus YOR106W, strain vam3, stronger effect = lower value 1 | S. cerevisiae deletion strains, locus YOR136W, strain idh2, stronger effect = lower value 1.01 | S. cerevisiae deletion strains, locus YOR144C, strain elg1, stronger effect = lower value 1 | S. cerevisiae deletion strains, locus YOR184W, strain ser1, stronger effect = lower value 1.05 | S. cerevisiae deletion strains, locus YOR231W, strain MKK1, stronger effect = lower value 1.03 | S. cerevisiae deletion strains, locus YOR265W, strain rbl2, stronger effect = lower value 0.996 | S. cerevisiae deletion strains, locus YOR270C, strain vph1, stronger effect = lower value 0.905 | S. cerevisiae deletion strains, locus YOR290C, strain snf2, stronger effect = lower value 1.03 | S. cerevisiae deletion strains, locus YOR316C, strain cot1, stronger effect = lower value 1 | S. cerevisiae deletion strains, locus YPL051W, strain arl3, stronger effect = lower value 1 | S. cerevisiae deletion strains, locus YPL055C, strain LGE1, stronger effect = lower value 1.01 | S. cerevisiae deletion strains, locus YPL078C, strain atp4, stronger effect = lower value 1.01 | S. cerevisiae deletion strains, locus YPL106C, strain sse1, stronger effect = lower value 1.03 | S. cerevisiae deletion strains, locus YPL240C, strain hsp82, stronger effect = lower value 1.02 | S. cerevisiae deletion strains, locus YPL241C, strain CIN2, stronger effect = lower value 1.01 | S. cerevisiae deletion strains, locus YPL256C, strain CLN2, stronger effect = lower value 1.04 | S. cerevisiae deletion strains, locus YPR119W, strain clb2, stronger effect = lower value 1.01 | S. cerevisiae deletion strains, locus YPR141C, strain kar3, stronger effect = lower value 1 | S. cerevisiae deletion strains, locus YPR163C, strain tif3, stronger effect = lower value 1 | S. cerevisiae deletion strains, locus YPR167C, strain met16, stronger effect = lower value 1.01 | S. cerevisiae deletion strains, strain wtn01, stronger effect = lower value 0.998 | S. cerevisiae strains, strain wild type, stronger effect = lower value 1.02

— PubChem BioAssay AID1159580 (chemical genetic matrix, 2015)
